# Compound activity as filed in PubChem.
# Hits are enriched below; roughly 2.9% of the tested compounds scored in any of these assays.
# KDM5B inhibitor: KDM5B demethylase inhibition; Potency, µM (titrated, usually from 57.7 µM), actives largely listed as inhibitors; KDM5B demethylase, FDH-coupled NADH fluorescence (FDH is formaldehyde dehydrogenase); actives 2.6% (n = 220,000); also: potency is read from the fitted curve at half-maximal effect; 0% is about no effect; nearly all actives have a fitted effect of over 70% in size
#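 Inhibition is measured as reduced NADH fluorescence generation from FDH coupling to formaldehyde release. Truncated KDM5BΔAP at 200 nM final acts on H3K4me3 peptide (12.5 µM in substrate mix) in pH 7.5 HEPES buffer with Tween-20, 30 min, room temperature.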
# SNCA expr inhib: reduces expression of the alpha-synuclein gene. HEK-293 SNCA-luciferase knock-in, luminescence, 24 h. Potency, µM (doses to about 57.2 µM), for the others: top-dose activity change, negative = inhibition, hits mostly inhibitors. actives 0.17% (n = 140,000). AID 1671194;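 also: potency is read from the fitted curve at half-maximal effect; plate controls were DMSO cells for no effect and cell-free wells for full effect; nearly all actives have a fitted effect of over 45% in size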
# IP6K1 inhibitor: IP6K1 kinase inhibition; actives 0.81% (n = 140,000); AID 1645851; activity change, % (series mostly up to about 58 µM); IP6K1 kinase, ADP-Glo luminescence, 2 h; active compounds read low; in the data active = activity change below about -25%; also: % is scaled to controls: 0 for no effect and ±100 for the full control effect
# Target sequence (Q92551 whole entry, looked up): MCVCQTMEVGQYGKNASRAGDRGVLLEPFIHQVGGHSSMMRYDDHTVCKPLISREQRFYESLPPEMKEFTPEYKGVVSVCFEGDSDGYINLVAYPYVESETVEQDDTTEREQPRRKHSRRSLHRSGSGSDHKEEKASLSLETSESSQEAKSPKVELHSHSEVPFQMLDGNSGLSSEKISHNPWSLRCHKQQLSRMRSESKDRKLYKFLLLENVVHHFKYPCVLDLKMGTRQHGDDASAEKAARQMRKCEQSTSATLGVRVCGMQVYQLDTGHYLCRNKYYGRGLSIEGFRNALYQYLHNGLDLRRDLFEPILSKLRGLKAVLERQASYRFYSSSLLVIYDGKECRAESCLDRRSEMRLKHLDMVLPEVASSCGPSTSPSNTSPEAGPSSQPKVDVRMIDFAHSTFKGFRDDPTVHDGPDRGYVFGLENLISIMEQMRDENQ
#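 ADP-Glo luminescence measures ADP made by human IP6K1 during a 2 h RT reaction with ATP/IP6 (mix at 1.3 mM/130 uM); top library doses 57.5 and 19.1 uM final.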
# SNCA viab count: reduces viability of HEK-293 SNCA reporter cells; Potency, µM (titrated, usually from 57.1 µM), without a hit: at the top dose activity change, negative = cytotoxicity, most hits filed as cytotoxic; HEK-293-SNCA-luc viability, GF-AFC fluorescence, 24 h; actives 0.12% (n = 150,000);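 also: potency is read from the fitted curve at half-maximal effect; 0% = DMSO-treated cells and -100% = medium-only wells without cells; nearly all actives have a fitted effect of over 30% in size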
#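 HEK-293-SNCA-luc cells (1500/well) plated 24 h, then exposed 24 h to a dilution series; GF-AFC added 30 min at 37C, fluorescence 405/540 nm; normalised to medium-only and DMSO wells, Hill fit.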
# Starred values were filed as active, the others as inactive; i = inactive; ? = inconclusive; nt = no result given; ! = not active in a repeat; [ ] = dose if it differs, or a comment. Unless noted, calls follow the shape of the dose curve; as a rule, active = well fitted curve in the direction sought with a large enough effect; inconclusive = small, poorly fitted or top-dose-only effect, or another doubt; inactive = no such curve, though single readings can be large; an effect the other way counts as inactive or inconclusive.
SMILES,KDM5B inhibitor,SNCA expr inhib,IP6K1 inhibitor,SNCA viab count
Cc1ccnc(NC(=O)C2CC(=O)N(c3n[nH]c4cccc(F)c34)C2)c1 (centres undefined),i,-14.7%,2.7,4.8%
O=C(NCc1ccc(C(F)(F)F)cc1)[C@@H]1Cc2nc[nH]c2CN1Cc1ccc([N+](=O)[O-])cc1,i,2.1%,21.0,-6.5%
O=S1(=O)NCC2(CCN(Cc3ccoc3)CC2)Oc2ncccc21,50.1µM*,-10.7%,1.5,-1.3%
O=C(NCc1ccccc1F)c1ccccc1-c1ccccc1,i,nt,nt,nt
C=CCN(CC=C)Cc1nnc2cc(-c3nc(-c4ccccc4)no3)ccn12,25.1µM*,65.4%,4.6,-6.2%
O=C(OCC1OC(Oc2ccc(O)cc2COC(=O)C2(O)C(O)CCC(=O)C2OC(=O)C2C=CCC2)C(OC(=O)C2C=CCC2)C(O)C1O)C1C=CCC1 (centres undefined),nt,nt,-2.4,-15.5%[23.9 µM]
Cc1cn2nc(C(=O)NCc3ccncc3)cc2c(N2CCSCC2)n1,i,-4.1%,-3.7,26.6%
COCCN(Cc1ccccn1)C(=O)c1ccc2c(c1)ncn2C,i,1.6%,33.0,-3.7%
Cc1cc(C)n2nc(C)c(C(=O)N[C@@H]3COCC[C@@H]3OCC3CC3)c2n1,22.4µM*,1.0%,10.4,7.4%
Cc1cc(F)ccc1Nc1ncncc1-c1nc(-c2ccccc2)no1,7.94µM*,?,-12.6,-9.4%
Cc1ccc(NC(=O)C2CC(=O)N(c3n[nH]c4cccc(F)c34)C2)c(C)c1 (centres undefined),22.4µM*,-2.4%,-10.8,9.6%
Cc1c(C(=O)NCCn2c(C)cc3ccccc32)cccc1[N+](=O)[O-],i,nt,nt,nt
Cc1cnc(C(=O)N2CC(F)(F)C[C@H]2c2nnc(C3CC3)o2)cn1,i,-1.7%,1.0,-9.2%
O=C(NCc1nnc2c(-c3nc(C4CC4)no3)cccn12)C1CCCC1,28.2µM*,-9.3%,0.5,-3.3%
CN(C)Cc1nnc(C2CC(NC(=O)c3nc4ccccc4[nH]3)C2)n1C (centres undefined),22.4µM*,10.6%,20.8,7.6%
COc1cccc(-c2nc(-c3ccc(F)cc3)cs2)c1,i,nt,nt,nt
CCn1cnc2c1c(=O)n(CC(=O)NCC1(c3ccccc3)CCCC1)c(=O)n2Cc1ccccc1,i,nt,nt,nt
O=C(c1cncc(Br)c1)N1CCCCCC1c1nnc(-c2ccccc2)o1 (centres undefined),i,-24.4%,-8.8,-8.3%
COc1cc(CNC(=O)c2nc3nc(-c4ccccc4)c(Cl)cc3n2C)cc(OC)c1,35.5µM*,-3.3%[87.6 µM],13.5,-5.3%[87.6 µM]
CN(C)c1ccc(-c2nnc([C@H]3CCN(Cc4ccccc4)C3)o2)cc1,?,27.8%[87.6 µM],27.2,-5.7%[87.6 µM]
COc1cccc(CCC(=O)NCc2nnc3c(-c4nc(C)no4)cccn23)c1,?,-17.1%,4.5,-7.1%
CCOC(=O)N1CCN(Cc2nc3cc(NC(=O)c4ccccc4OC)ccc3n2C(C)C)CC1,?,37.7%,-57.2*,-15.2%
CCc1noc(-c2cccn3c(CNC(=O)c4cc5ccccc5[nH]4)nnc23)n1,?,66.1%,16.6,-7.0%
CC1(C(=O)NC2CCC2)CN(Cc2ccccc2)Cc2ccc(N3CCOCC3)nc21 (centres undefined),35.5µM*,-9.2%[87.6 µM],-4.7,?
Cc1cc(C(C)(C)C)cc(C)c1S(=O)(=O)N1CCN(C(C)c2nc3ccccc3c(=O)[nH]2)CC1 (centres undefined),i,nt,nt,nt
SMILES,KDM5B inhibitor,SNCA expr inhib,IP6K1 inhibitor,SNCA viab count
COc1ccc(-c2cc3c(=O)n(CCNC(=O)c4ccoc4)ccn3n2)cc1,20µM*,5.9%,-0.3,-13.2%
COC(=O)C1=CNC=C(C(=O)OC)C1c1ccc(C(F)(F)F)cc1,i,nt,nt,nt
CCCc1noc(-c2ccn3c(CNC(=O)c4ccccn4)nnc3c2)n1,?,-7.5%,10.5,5.5%
O=C(COC(=O)c1ccc2c(=O)n3c(nc2c1)CCC3)NC(=O)NCc1ccccc1,i,nt,nt,nt
COc1cc2c(=O)c(S(=O)(=O)c3ccc(F)cc3)cn(Cc3ccc(Cl)cc3)c2cc1OC,i,25.4%,-14.4,-8.9%
COc1ccc(-c2ccc(-c3nc(CC(C)C)no3)cn2)c2cccnc12,28.2µM*,-14.8%,-3.9,-17.2%
Cn1ccnc1C(=O)N1C[C@@H](Oc2ccccc2)C[C@H]1C(=O)N1CCOCC1,i,-9.8%,4.4,1.1%
O=C1Nc2ccc(-c3ccc4c(c3)OCO4)cc2C(=O)N2CCN(C(=O)C3CCCC3)C[C@@H]12,22.4µM*,-12.9%,-18.8,-3.7%
CCCCCNS(=O)(=O)c1ccc(N2CCCCS2(=O)=O)cc1,i,-2.5%,7.5,13.6%
Cc1cccc(NC(=O)c2nc(S(C)(=O)=O)ncc2Cl)c1,?,?,-10.3,20µM*
COCC(=O)Nc1ccc(-c2c(-c3ccccc3OC)nn(-c3ccc(C)cc3)c2OC(C)=O)cc1,22.4µM*,10.0%,21.5,12.1%
COc1ccc(C(=O)N2CCCC3(C2)NC(=O)N(Cc2ccc(Cl)cc2)C3=O)cc1 (centres undefined),i,-10.5%,-9.3,-5.7%
O=C(NCc1cc2n(n1)CCCNC2)c1ccc(Cn2cnnn2)cc1,i,-3.7%,22.9,2.6%
CCn1cc(CN2CCN(C(=O)CCc3ccccc3)CC2)ccc1=O,7.08µM*,11.6%,-1.9,9.3%
COCCn1c(SC(C)C(N)=O)nnc1-c1cccc(C)c1 (centres undefined),i,nt,nt,nt
O=C1COc2ccc(N3CCCC3)nc2CN1Cc1ccccc1,35.5µM*,-9.6%[87.6 µM],-3.2,-2.9%[87.6 µM]
COC(=O)[C@@H]1Cc2nc[nH]c2CN1Cc1ccc([N+](=O)[O-])cc1,28.2µM*,-26.8%[87.6 µM],25.5,3.7%[87.6 µM]
Cn1c(C(=O)NCCN2CCOCC2)nc2nc(-c3ccccc3)c(Cl)cc21,35.5µM*,29.5%[87.6 µM],6.1,9.8%[87.6 µM]
Cc1ccc(-c2nnc([C@H]3CCN(c4nccc(C(F)(F)F)n4)C3)o2)cc1,20µM*,-17.7%[87.6 µM],12.2,3.9%[87.6 µM]
Cc1noc2c(-c3cccnc3NCC3CCOCC3)cc(-c3ccccc3)nc12,31.6µM*,-1.7%[87.6 µM],-4.2,9.1%[87.6 µM]
O=C(NC1CC1)c1nc(-c2cc(Cl)cc(Cl)c2)c2ccccn12,?,10.6%[87.6 µM],-6.3,6.9%[87.6 µM]
O=C(NCc1nnc2ccc(-c3ccccc3)nn12)c1ccc(F)cc1,31.6µM*,-18.6%,8.9,-14.3%
Cc1noc(-c2cccn3c(CNC(=O)c4ccoc4)nnc23)n1,28.2µM*,-11.5%,5.5,-0.6%
CN(C)[C@H]1CCCCN(C(=O)CCc2ccc(-c3ccc(Cl)cc3)[nH]2)C1,31.6µM*,17.0%,-7.1,-18.8%
NC(=O)NO,nt,1.36µM*!,24.1,0.6%
CCOCCNc1ncnc2c1CN(C1CCCNC1)C(=O)CN2C (centres undefined),?,?,1.9,13.2%
CC(Oc1ccccc1C#N)C(=O)NC1CC1 (centres undefined),i,nt,nt,nt
CC1CCCN1C(=O)c1cn2cc(-c3cccc(Cl)c3)n(CC3CC3)c(=O)c2n1 (centres undefined),i,?,4.0,-18.9%
CCOC(=O)C1C(=O)C=C(c2ccc(C)cc2)CC1c1cccc(Cl)c1 (centres undefined),i,nt,nt,nt
CCn1cc(CN2CCN(C(=O)c3cccs3)CC2)ccc1=O,11.2µM*,36.5%,-2.1,2.6%
